The results in this text go back to PubChem BioAssay (NCI).

This is part of a sample that, as a whole, favours compounds with a hit. Of some 79,000 tested, about 15% had one in any assay. Values without a mark were called inactive. The source made the active and inactive calls. No stated cut-off is given here; in the data, active means growth inhibition above about 70%; inactive means the rest.

Assay [1] in a line: NCI Yeast Anticancer Drug Screen. Data for the rad50 strain (AID 155).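 Further: 0% = growth of vehicle-only cultures of the same strain.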 The following applies: S. cerevisiae rad50 strain growth inhibition; at 50.0 µM; stronger effect = higher value. The method, boiled down:
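Relative growth inhibition (compound vs vehicle) was measured in yeast with a defined repair-gene alteration.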

Assay [2] in a line: NCI Yeast Anticancer Drug Screen. Data for the mec2-1 strain (AID 157). The following applies: S. cerevisiae mec2-1 strain, at 50.0 µM, stronger effect = higher value. In a few lines: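 Using mec2-1 yeast: add compound, measure growth, express inhibition versus vehicle-treated cultures.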
A short description of assay [3]: NCI Yeast Anticancer Drug Screen. Data for the sgs1 mgt1 strain (AID 161).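 Further: 0% = growth of cultures given vehicle only.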 The conditions noted are these: S. cerevisiae sgs1 mgt1 strain, at 50.0 µM, stronger effect = higher value. In a few lines: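 Percent growth inhibition was derived by comparing compound-exposed mutant yeast with vehicle-exposed cultures. The strain carries alterations in DNA damage repair.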
Assay [4] is described as follows: NCI Yeast Anticancer Drug Screen. Data for the cln2 rad14 strain (AID 165).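 Further: 0% = growth equal to vehicle treated cultures.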 The following applies: S. cerevisiae cln2 rad14 strain, at 50.0 µM, stronger effect = higher value. The method, boiled down: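 Yeast strain cln2 rad14, bearing defects in cell cycle control and DNA repair, serves as the test system; values reflect growth inhibition compared with vehicle.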
The nature of assay [5]: NCI Yeast Anticancer Drug Screen. Data for the bub3 strain (AID 167). The conditions noted are these: S. cerevisiae bub3 mutant strain, at 50.0 µM, stronger effect = higher value. The method, boiled down:
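Screening used yeast with an engineered genetic alteration affecting cell cycle control. Compound-exposed cultures were compared with vehicle cultures, and reduced growth was taken as inhibition.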

Assay [6] is described as follows: NCI Yeast Anticancer Drug Screen. Data for the mlh1 rad18 strain (AID 175). The conditions noted are these: S. cerevisiae mlh1 rad18 strain growth inhibition; at 50.0 µM; stronger effect = higher value. The method, boiled down:
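Steps: expose repair-defective yeast to compound; measure growth; express inhibition against vehicle-treated controls.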

For `O=C(O)c1ccc(Cl)cc1[N+](=O)[O-]`, the growth inhibition in assay [1] was 23.4%; in assay [2], -8.5%; in assay [3], 21.6%; in assay [4], 19.9%; in assay [5], 0.5%; in assay [6] it was 25.1%.
For `CC1(C)OC2C(CO)OC(n3ccc(N)nc3=O)C2O1` (stereo not drawn), the growth inhibition in assay [1] is -33%; in assay [2] it was -12%; in assay [3] it was 2.15%; in assay [4] it was -29.9%; in assay [5], 10.6%; in assay [6] it was -1.75%.
With `CCCC(C(C)=O)C(C)=O`, the growth inhibition in assay [1] is -7.8%; in assay [2], -0.65%; in assay [3] it was -4.85%; in assay [4], 0.3%; in assay [5] it was 6%; in assay [6] it was -4.25%.
Take `COC(=O)CCCCCN1C(=O)c2cccc([N+](=O)[O-])c2C1=O`: the growth inhibition in assay [1] is 20.6%; in assay [2] it was 7.2%; in assay [3] it was 15.6%; in assay [4], 20.9%; in assay [5] it was 15.2%; in assay [6], 20.6%.
On to `CC(=O)c1cc2c(cc1C)C(C(C)C)CCC2(C)C` (stereo not drawn), for which the growth inhibition is 3.75% in assay [1]; -14.6% in assay [2]; 6.55% in assay [3]; -18.8% in assay [4]; 41.7% in assay [5]; 6.85% in assay [6].
As for `CCOC(=O)/C(C#N)=C/c1ccc(-c2cc(C(F)(F)F)cc(C(F)(F)F)c2)o1`, the growth inhibition in assay [1] was -17.9%; in assay [2], -7%; in assay [3] it was -8%; in assay [4], -15.4%; in assay [5] it was -2.5%; in assay [6], -0.8%.
Turning to `O=C(Nc1ccc(NC(=O)Nc2ccc(C3=NCCN3)cc2)cc1)Nc1ccc(C2=NCCN2)cc1`, the growth inhibition is -7.7% in assay [1]; 7.15% in assay [2]; 7.65% in assay [3]; -1.7% in assay [4]; -21.1% in assay [5]; -19.6% in assay [6].
For the compound `C1=CCc2cc3c(cc2=C1)C=c1ccccc1=3`, the growth inhibition is -12.3% in assay [1]; -19.4% in assay [2]; -11.2% in assay [3]; -5.9% in assay [4]; -8.2% in assay [5]; -19.4% in assay [6].
On to `COc1ccc(N2C(=O)/C(=C\c3ccc(N(CCC#N)CCC#N)cc3)N=C2COc2ccccc2)cc1`, for which the growth inhibition in assay [1] is 0.8%; in assay [2] it was -2.2%; in assay [3] it was 4.45%; in assay [4], 8.7%; in assay [5] it was -1.35%; in assay [6] it was 1.3%.
`CC(=O)CCC(CC=O)C(C)C` (stereo not drawn): the growth inhibition in assay [1] was 3.35%; in assay [2], 0%; in assay [3], 7.6%; in assay [4] it was -4.9%; in assay [5] it was -3.65%; in assay [6], 2.6%.
With `O=C(CCCC(=O)N/N=C/c1ccc(I)cc1)N/N=C\c1ccc(I)cc1`, the growth inhibition in assay [1] is 29.9%; in assay [2], 9%; in assay [3], 25.2%; in assay [4], 25.1%; in assay [5], -1.05%; in assay [6], 17.7%.
Consider `CCCCc1c(O)c2c(=O)[nH]c(C)nc2oc1=O`, for which the growth inhibition in assay [1] is -9.8%; in assay [2], -5.95%; in assay [3] it was -9.65%; in assay [4], -13.2%; in assay [5] it was -32.4%; in assay [6] it was 10.9%.
For the compound `N#CC1(C#N)CC1(C#N)C#N`, the growth inhibition was 7.9% in assay [1]; 16.4% in assay [2]; -1.75% in assay [3]; 27.1% in assay [4]; 12.7% in assay [5]; 15.2% in assay [6].
Take `Cc1ccc(S(=O)(=O)OC2C(C)OCOC3COCOC32)cc1` (stereo not drawn): the growth inhibition is -6.3% in assay [1]; -6.45% in assay [2]; 5.4% in assay [3]; -13.7% in assay [4]; 2.65% in assay [5]; -9.85% in assay [6].
For the compound `COc1ccc(C2=C(c3ccccc3)C(=O)C(c3ccccc3)=C2c2ccccc2)cc1`, the growth inhibition is -12.9% in assay [1]; -12.9% in assay [2]; -8.7% in assay [3]; 13.2% in assay [4]; -1.7% in assay [5]; -6.05% in assay [6].
Take `Cc1ccc2nc3c(C)c(Cl)c(=O)cc-3sc2c1`: the growth inhibition in assay [1] was 7%; in assay [2], 19.4%; in assay [3] it was 7.4%; in assay [4], -0.1%; in assay [5], -2.4%; in assay [6] it was 36.5%.
As for `C=CC(=O)OCCC#N`, the growth inhibition in assay [1] is 9%; in assay [2], 18.8%; in assay [3], 1.3%; in assay [4] it was 2.8%; in assay [5], 15.1%; in assay [6] it was 5.45%.
Regarding `CCC(O)(c1ccc(OC)cc1)C(c1ccccc1)c1ccccn1` (stereo not drawn), the growth inhibition in assay [1] is -1.3%; in assay [2], -8.8%; in assay [3], 6.5%; in assay [4], -16.5%; in assay [5], 2.8%; in assay [6] it was -0.65%.
Turning to `CC1=C(CCC#N)C(=O)C(CCC#N)C(C)(C)C1` (stereo not drawn), the growth inhibition in assay [1] was 0.15%; in assay [2], -8.65%; in assay [3] it was -16.6%; in assay [4], -29.6%; in assay [5], -2.75%; in assay [6], -7.9%.
For `CCOc1ccnc2c(OC)c(C)c3nc4ccccc4nc3c12`, the growth inhibition was 7.6% in assay [1]; -13.2% in assay [2]; -4.65% in assay [3]; 13.6% in assay [4]; -7.3% in assay [5]; 91% (active) in assay [6].
On to `C#CC(O)(CC)CCCC` (stereo not drawn), for which the growth inhibition in assay [1] was -8.85%; in assay [2], -13.4%; in assay [3], 10.2%; in assay [4], -18.5%; in assay [5] it was -10.9%; in assay [6], -4.25%.
For the compound `N#CC1(C#N)C(c2ccccc2)C1(C#N)C(N)=O` (stereo not drawn), the growth inhibition is -13.2% in assay [1]; 11.4% in assay [2]; -22.9% in assay [3]; -20.6% in assay [4]; -6.7% in assay [5]; -27.5% in assay [6].
`Cc1ccc(C(c2ccc(C)c(C)c2)C(O)C(O)C(O)CO)cc1C` (stereo not drawn): the growth inhibition in assay [1] was 20%; in assay [2], -2.25%; in assay [3], 0.65%; in assay [4], 12.9%; in assay [5] it was 6.7%; in assay [6] it was 8.85%.
With `N#CC(C(=N/O)/C(=N\O)C(C#N)c1ccccc1)c1ccccc1` (stereo not drawn), the growth inhibition in assay [1] was -3.35%; in assay [2], -11.1%; in assay [3] it was 2.55%; in assay [4] it was -4%; in assay [5], -5.75%; in assay [6], 25.1%.
Turning to `CC(F)(F)C(F)(F)C(=O)CC(=O)C(F)(F)F.CC(F)(F)C(F)(F)C(=O)CC(=O)C(F)(F)F.[Cu]`, the growth inhibition is -9.15% in assay [1]; -20.4% in assay [2]; -9.75% in assay [3]; -72% in assay [4]; 1.95% in assay [5]; -43.6% in assay [6].
As for `Nc1nc(I)nc2c1ncn2C1OC(COS(N)(=O)=O)C(O)C1O` (stereo not drawn), the growth inhibition in assay [1] is 67%; in assay [2] it was 67.5%; in assay [3] it was 40.9%; in assay [4], 63.6%; in assay [5], 43.9%; in assay [6], 78.3% (active).
As to `CCOC(=O)/C(C#N)=C(O)/C(=C\c1ccc(Br)cc1)NC(=O)c1ccccc1`, the growth inhibition in assay [1] was -29.9%; in assay [2] it was -12.9%; in assay [3] it was -24.2%; in assay [4] it was 13.2%; in assay [5] it was -4.25%; in assay [6], -15.1%.
Take `CCOC(=O)CC/C(=N/Nc1ccc(Cl)cc1[N+](=O)[O-])C(=O)OCC`: the growth inhibition was 11.7% in assay [1]; -39.9% in assay [2]; -31.9% in assay [3]; -7.6% in assay [4]; -24.6% in assay [5]; -0.4% in assay [6].
For the compound `COc1cc2nc(C)oc(=O)c2cc1OC`, the growth inhibition in assay [1] was 19.1%; in assay [2], -16.8%; in assay [3], 10.9%; in assay [4] it was -28.4%; in assay [5] it was -12.3%; in assay [6] it was 0.85%.
Consider `O=[N+]([O-])c1ccc(CS(=O)(=O)c2ccccc2)o1`, for which the growth inhibition in assay [1] was 21.4%; in assay [2], -1.45%; in assay [3], 24.5%; in assay [4] it was -15.9%; in assay [5] it was 1.15%; in assay [6] it was 4.6%.
As to `CC(O)c1ccccc1Br` (stereo not drawn), the growth inhibition is -9.65% in assay [1]; -15.1% in assay [2]; -16.2% in assay [3]; -13.4% in assay [4]; -36.5% in assay [5]; -21% in assay [6].
For `Cc1ccc2c(c1)NC(C1Nc3cc(C)ccc3O1)O2` (stereo not drawn), the growth inhibition is -0.3% in assay [1]; -6.8% in assay [2]; -1.25% in assay [3]; -46.5% in assay [4]; -16.9% in assay [5]; -12.2% in assay [6].
For the compound `O=C(CC(C(=O)c1ccsc1)c1cccs1)c1ccsc1` (stereo not drawn), the growth inhibition in assay [1] is -11.2%; in assay [2], -19.2%; in assay [3] it was 18.6%; in assay [4], 24.5%; in assay [5], 28.9%; in assay [6] it was 3%.
Turning to `CCCNC(=O)Cn1c(C)cc2ccccc21`, the growth inhibition in assay [1] is 6.55%; in assay [2] it was 6.25%; in assay [3], 26.2%; in assay [4] it was 22.7%; in assay [5] it was 15.4%; in assay [6] it was -82.5%.
As to `CC(=O)/C(=C\I)c1ccccc1`, the growth inhibition in assay [1] was 87.8% (active); in assay [2], 91.8% (active); in assay [3], 85.4% (active); in assay [4] it was 89.9% (active); in assay [5], 89.5% (active); in assay [6], 85.5% (active).
As for `C[N+]1(C)CCCC(CO)(c2ccccc2)CC1` (stereo not drawn), the growth inhibition is 10.2% in assay [1]; 13% in assay [2]; 3.3% in assay [3]; -15.5% in assay [4]; 14.9% in assay [5]; 7.7% in assay [6].
For the compound `CC1CC(c2ccccc2)Nc2nc3ccccc3n21` (stereo not drawn), the growth inhibition in assay [1] was 5.65%; in assay [2], 3.45%; in assay [3], -4.7%; in assay [4], 7.95%; in assay [5], 5.65%; in assay [6], -14.3%.
As for `CCCCCCCCCCCCOc1ccccn1`, the growth inhibition is -11.2% in assay [1]; -33.6% in assay [2]; -7.65% in assay [3]; -7.45% in assay [4]; -11.6% in assay [5]; -4.55% in assay [6].
